Results filed as inconclusive are left out. Activity calls are given as the source filed them. Calls come from the whole dose curve; as a rule, active = well fitted inhibition curve with a large enough effect; inconclusive = small, poorly fitted or top-dose-only effect; inactive = flat fitted curve, though single readings scatter. *1 amine or outer side, *2 acyl side, *3 side chain or, on linkers, in order; H or OH if unused. Where a SMILES comes first, the peptide text is derived from it. Bridges are numbered along the chain shown (N, C = ends). X6 = O=C(CCC[*:2])[*:1]
Tests used:
Assay in all cases: Cytotoxic Profiling of Annotated Libraries Using Quantitative High-Throughput Screening (AID 1296008); note: nearly all actives have a fitted effect of over 60% in size
Details in all cases: Five cell lines viability, CellTiter-Glo ATP luminescence, 48-72 h; max response: stronger effect = lower value
CRL-7250 = system: CRL-7250
Method in brief: (§1)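 Compounds were pin-transferred onto cells and incubated 48 or 72 hr at 37 degree Celsius, 95% humidity. CellTiter-Glo was added, plates sat 10 min at room temperature, then ATP-coupled luminescence was imaged as the viability read-out.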

HEK293 = system: HEK293
Method in brief: as §1

HaCat = system: HaCat
Method in brief: as §1

KB-3-1 = system: KB-3-1
Method in brief: as §1

NIH3T3 = system: NIH3T3
Method in brief: as §1

Measured: max response
% is set by controls: 0 for no effect and ±100 for the full control effect.

OC[C@H]1O[C@@H](Oc2ccc3c(c2)OC[C@H]2c4cc5c(cc4O[C@@H]32)OCO5)[C@H](O)[C@@H](O)[C@@H]1O
inactive: CRL-7250 -1.83% | HEK293 | HaCat | KB-3-1 | NIH3T3 0.631%

CN1Cc2c(N)cccc2C(c2ccccc2)C1 (stereo not given)
inactive: CRL-7250 -1.42% | HEK293 3.6% | HaCat -17.5% | KB-3-1 -2.79% | NIH3T3

CC(=O)c1c(C)cc(O)cc1O[C@@H]1O[C@H](CO)[C@@H](O)[C@H](O)[C@H]1O
inactive: CRL-7250 -5.78% | HEK293 | HaCat | KB-3-1 | NIH3T3

CC(=O)OC1C(O)CC(O[C@@H]2O[C@H](CO)[C@@H](O)[C@H](O)[C@H]2O)C2CCC3C(=O)OC(c4ccoc4)CC3(C)C21 (stereo not given in full)
inactive: CRL-7250 -4.25% | HEK293 | HaCat -6.02% | KB-3-1 0.494% | NIH3T3

CCC(C)/C=C(C)/C=C/C1=CC2=C(Cl)C(=O)C(C)(OC(C)=O)C(=O)C2=CN1CCCC(=O)O (stereo not given)
inactive: CRL-7250 | HEK293 | HaCat -6.78% | KB-3-1 | NIH3T3 -0.464%

CC1OC(OC2C(CO)OC(OCC3OC(OC(=O)C45CCC(C)(C)CC4C4=CCC6C7(C)CCC(OC8OC(C(=O)O)C(O)C(OC9OC(CO)C(O)C(O)C9O)C8O)C(C)(C)C7CCC6(C)C4(C)CC5)C(O)C(O)C3O)C(O)C2O)C(O)C(O)C1O (stereo not given)
inactive: CRL-7250 | HEK293 | HaCat -1.82% | KB-3-1 | NIH3T3 3.49%

CC[C@H](C)[C@@H]1NC(=O)[C@H](Cc2ccc(OC)cc2)NC(=O)CCCSC[C@@H](C(=O)N2CCC[C@H]2C(=O)N[C@@H](CC(C)C)C(=O)NCC(N)=O)NC(=O)[C@H](CC(N)=O)NC(=O)[C@H](CCC(N)=O)NC1=O (Y(Me)IQNCPLG-NH2; linker N-5 via X6)
inactive: CRL-7250 -0.379% | HEK293 | HaCat -67.2% | KB-3-1 | NIH3T3

COc1cc(/C=C/C(=O)OC2[C@H](O)CC(O)(C(=O)O)C[C@H]2O)ccc1O (stereo not given in full)
inactive: CRL-7250 3.9% | HEK293 | HaCat | KB-3-1 0.663% | NIH3T3 -0.19%

OC[C@H]1O[C@@H](Oc2cc(O)cc(/C=C/c3ccc(O)cc3)c2)[C@H](O)[C@@H](O)[C@@H]1O
inactive: all assays above

CC(C)C1=CC2=CCC3[C@](C)(CCC[C@@]3(C)C(=O)O)C2CC1O (stereo not given in full)
inactive: CRL-7250 -2.15% | HEK293 | HaCat | KB-3-1 | NIH3T3

O=C1CC(c2ccc([N+](=O)[O-])cc2)=NN1c1ccccc1
inactive: CRL-7250 | HEK293 | HaCat | KB-3-1 3.45% | NIH3T3 2.7%

CC1=CCC2C(C)(CO)CCCC2(C)C1CC12OC1C(O)C(CO)=CC2O (stereo not given)
inactive: CRL-7250 4.27% | HEK293 | HaCat -8.88% | KB-3-1 | NIH3T3

C=C(C)[C@H]1C[C@@H](O)C(=C)CC[C@@H](O)C(=C)[C@@H](O)C1
inactive: CRL-7250 -0.626% | HEK293 | HaCat | KB-3-1 | NIH3T3 -1.51%

CC(c1c[nH]c2ccccc12)C(O)C(=O)O (stereo not given)
inactive: CRL-7250 -1.71% | HEK293 | HaCat -10.2% | KB-3-1 | NIH3T3 3.62%

COC(=O)CC[C@@H](C)[C@H]1CC[C@H]2[C@@H]3CC(=O)[C@H]4C[C@H](OC(C)=O)CC[C@]4(C)[C@H]3CC[C@]12C
inactive: CRL-7250 -2.01% | HEK293 | HaCat | KB-3-1 | NIH3T3 -0.377%

COc1cccc(-n2nc(C(=O)O)cc2-c2ccc(C3CCCCC3)c(Cl)c2)c1
inactive: CRL-7250 | HEK293 | HaCat | KB-3-1 | NIH3T3 2.94%

OCC1=CC[C@@H]2C=CO[C@@H](O[C@@H]3O[C@H](CO)[C@@H](O)[C@H](O)[C@H]3O)[C@H]12
inactive: CRL-7250 | HEK293 | HaCat -13.7% | KB-3-1 | NIH3T3 -0.173%

O=C(O)c1ccc(CCCc2ccc(OCCc3ccc(F)cc3)cc2)o1
inactive: CRL-7250 -2.7% | HEK293 | HaCat | KB-3-1 | NIH3T3

C[C@@H]1O[C@@H](O[C@H]2[C@H](O)[C@@H](C(=O)O)O[C@@H](O[C@H]3CC[C@@]4(C)C(CC[C@]5(C)C4CC=C4C6CC(C)(C)CC[C@]6(C(=O)O)CC[C@]45C)C3(C)C)[C@@H]2O[C@@H]2O[C@H](CO)[C@@H](O)[C@H](O)[C@H]2O)[C@H](O)[C@H](O)[C@H]1O (stereo not given in full)
inactive: CRL-7250 | HEK293 | HaCat | KB-3-1 | NIH3T3 1.81%

From PubChem BioAssay (NCATS)
